TROY NFkB inh = blocks TROY-dependent signaling in reporter cells; actives 0.98% (n = 360,000); Q293 LMP1-TROYcd NF-kB luciferase reporter, 4 h; inhibition, % at 10 µM;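 active = compounds whose plate-normalised and pattern-corrected inhibition of the luciferase reporter signal at the single screening dose is 50% or more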
LGR2 antag = blocks bursicon-induced cAMP signaling via Drosophila LGR2; AID 720647; inhibition, % at 9.99 µM; HEK293 LGR2, CRE-luciferase, bursicon-stimulated, 4 h; actives 0.35% (n = 380,000);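 active = drop in luminescence signal, shown as inhibition above about 50% in the replicate tests, limit read from the data, passing the limit was not always enough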;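 also: agonist challenge used bursicon conditioned medium at about half maximal strength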
TWEAK-Fn14 inh = blocks TWEAK-Fn14 interaction in a reporter cell assay; TWEAK-stimulated Fn14 reporter cells, luciferase luminescence, 8 h; inhibition, % at 10 µM; actives 2% (n = 360,000); AID 1159606; in the data active = inhibition above about 50%
HSF1 activator = increases HSF-1 driven luciferase reporter signal | NIH3T3-HGL HSF-1 luciferase reporter, MG132, 8 h; 100% = twice DMSO control signal | activation, % at 9 µM | actives 1.7% (n = 300,000) | AID 504408;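 active = mean replicate activation of at least 50% with a set share of replicates each reaching 50%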
HSF1 inh = HSF1 inhibition; activity change, negative = inhibition, % at 7.5 µM (by protocol); AID 2098; NIH3T3-HGL HSE-luciferase, MG132-induced, luminescence 8 h; hits give low values; actives 0.77% (n = 300,000);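 active = more than half of replicate wells show activity change below -50%, luminescence cut by over half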;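 also: luciferase reports HSF-1 transcriptional activity via heat shock element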
EBV LMP1 NFkB = reduces LMP1-driven NF-kappaB luciferase signal. LMP1-induced NF-kappaB luciferase reporter cells, luminescence. actives 0.69% (n = 350,000). inhibition, % at 12.5 µM; in the data active = inhibition above about 41%
Hits are given with their value; i = inactive; ? = inconclusive; nt = not tested or not shown. The list is not random: actives were taken first. Their share in the collection is about 3.6%.

SMILES | TROY NFkB inh | LGR2 antag | TWEAK-Fn14 inh | HSF1 activator | HSF1 inh | EBV LMP1 NFkB
COc1ccc(Cl)c(-c2cc(C(=O)Nc3ccc(C)c(NS(C)(=O)=O)c3)[nH]n2)c1 | i | i | i | nt | nt | nt
C[C@H]1CCCCO[C@@H](CN(C)Cc2ccc(C(F)(F)F)cc2)[C@@H](C)CN([C@@H](C)CO)C(=O)c2cc(NC(=O)Cc3ccccc3)ccc2O1 | nt | i | nt | nt | nt | nt
N#C/C(=C\c1cccc([N+](=O)[O-])c1)c1nnc2n1CCCCC2 | 82.3 | i | 90.6 | i | i | i
COc1ccc(C(=O)Nc2nnc(SCC(=O)NC3CC3)s2)cc1 | i | ? | 54 | i | i | 45
Cc1ccc(Cn2cc(SCC(=O)Nc3nccs3)c3ccccc32)cc1 | i | i | i | i | i | i
CC(C)(C)S(=O)N1Cc2cc(C(=O)Nc3ccc(-c4ccccc4)cc3)nc(-c3cccc(-c4cccc(F)c4)c3)c2[C@@H]1CCO (stereo partly specified) | nt | i | nt | nt | nt | nt
O=C(OCCN1C(=O)c2ccccc2C1=O)c1cc(S(=O)(=O)N2CCOCC2)ccc1Cl | i | i | i | nt | nt | i
C[C@@H]1CN([C@H](C)CO)C(=O)c2cc(NS(=O)(=O)c3ccc(F)cc3)ccc2O[C@@H](C)CCCCO[C@@H]1CN(C)S(=O)(=O)c1ccccc1 | nt | i | nt | nt | nt | nt
CC(C)NC(=O)Nc1ccc2c(c1)CC(=O)N([C@@H](C)CO)C[C@H](C)[C@H](CN(C)S(=O)(=O)c1ccc(F)cc1)O2 | nt | i | nt | nt | nt | nt
CCCC12CN3CC(C)(CN(C1)C3c1cccs1)C2=O (stereo unspecified) | i | i | i | 61.9 | i | nt
CC(NC(=O)c1ccncc1)C(c1cccs1)N1CCOCC1 (stereo unspecified) | i | i | i | i | i | i
CC(C)=CCCC(C)N(C=O)C(C)CCC=C(C)C (stereo unspecified) | 50 | nt | 53 | i | i | i
CCCNC(=O)[C@H]1[C@H](CO)[C@H]2Cn3c(cccc3=O)[C@H]2N1C(=O)C1CC1 | nt | i | nt | nt | nt | nt
COc1cc2[nH]c(C(=O)Nc3ccc4c(c3)OCCO4)cc2c(OC)c1OC | 56 | i | 71 | i | i | i
COc1cc(OC)cc(-c2c(C#Cc3ccsc3)c3cc(-c4cc(OC)c(OC)c(OC)c4)ccc3n2C)c1 | i | i | i | nt | nt | 89
O[C@H]1C[C@H](c2ccccc2)N(CC2CCCCC2)C[C@@H]1n1cc(C2CC2)nn1 | i | i | 64.1 | nt | nt | i
Cc1ccc(-c2nn(-c3ccccc3)cc2/C=C/C(=O)OCC(=O)NC2CC2)o1 | 56 | i | i | i | i | i
COc1cccc(-c2ccc3n(c2=O)C[C@@H]2[C@@H](CO)[C@H](C(=O)NCCN4CCCCC4)N(C)[C@H]32)c1 | nt | i | nt | nt | nt | nt
COc1cccc(/C=C/C(=O)c2ccc3c(c2)OCO3)c1OC | i | i | i | nt | nt | i
COc1cccc(-c2ccc3n(c2=O)C[C@H]2[C@H](CO)[C@@H](C(=O)NC4CCC4)N[C@@H]32)c1 | nt | i | nt | nt | nt | nt
CCCC(=O)Nc1cc(-c2nn(C)c(=O)c3ccccc23)ccc1OC | i | nt | i | 60 | i | i
Cc1cccc2cc(/C=N/NC(=O)c3ccncc3)c(Cl)nc12 | i | i | i | i | i | i
OCC[C@@H]1C[C@@H](O)[C@H](O)[C@@]2(Cc3ccccc3CO2)O1 | i | i | i | i | -66.1 | i
Fc1ccc2cc(CCO[C@H]3CCCCO3)ncc2c1 | i | i | i | nt | nt | i
O=C(CCN1C(=O)/C(=C/c2ccccc2Cl)SC1=S)Nc1cccnc1 | 57.3 | i | i | i | i | i
SMILES | TROY NFkB inh | LGR2 antag | TWEAK-Fn14 inh | HSF1 activator | HSF1 inh | EBV LMP1 NFkB
O=C(NN/C(=N/S(=O)(=O)c1ccc(Cl)cc1)c1ccccc1)c1cccc(Cl)c1 | i | i | i | 51.9 | i | i
O=C(Nc1ccc(Oc2c(F)c(F)c(F)c(F)c2F)cc1)OC1CCN2Cc3ccccc3N=C12 (stereo unspecified) | 61.1 | nt | i | i | i | i
O=C(O)/C=C\C(=O)Nc1ccccc1C#Cc1ccc(Br)cc1 | i | i | i | 55.6 | i | i
N=c1c(S(=O)(=O)c2ccc(Br)cc2)cc2c(=O)n3ccccc3nc2n1Cc1ccco1 | i | i | i | i | i | i
CN1N=C2c3ccccc3CCC2C1c1ccc(C(F)(F)F)cc1 (stereo unspecified) | nt | nt | nt | i | -58 | nt
C[C@H]1CN([C@@H](C)CO)C(=O)c2cccc(NS(=O)(=O)c3ccc(F)cc3)c2O[C@H]1CN(C)C(=O)Nc1ccc(C(F)(F)F)cc1 | nt | i | nt | nt | nt | nt
CN1/C(=C\C(=O)c2ccco2)C(C)(C)c2ccccc21 | i | i | 61 | i | i | i
Clc1ccc2c(N/N=C/c3ccccc3Br)ccnc2c1 | i | i | i | 66 | i | i
C[C@@H]1CN([C@@H](C)CO)C(=O)Cc2cc(NC(=O)Nc3ccc(F)cc3)ccc2O[C@H]1CN(C)S(=O)(=O)c1ccc(F)cc1 | nt | i | nt | nt | nt | nt
